Inconclusive results are not listed. The source made the active and inactive calls. Calls come from the whole dose curve; as a rule, active = well fitted cell-killing curve with a large enough effect; inconclusive = small, poorly fitted or top-dose-only effect, or effect the other way; inactive = flat fitted curve, though single readings scatter.
What was measured:
Assay in all cases: Primary qHTS to identify gynecologic anti-cancer compounds using libraries of approved drugs and bioactive compounds (AID 1345084); note: nearly all actives have a fitted effect of over 55% in size
Conditions in all cases: Gynecologic cancer cell panel viability, ATPlite luminescence, 48 h; series mostly up to 57.5 µM
OV90 = test system: OV90
Method in brief: (§1)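 48 h compound exposure at 37 C, 5% CO2; five-point qHTS. ATPlite luminescence readout of cell ATP.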

PA-1 = test system: PA-1
Method in brief: as §1

SKOV3 = test system: SKOV3
Method in brief: as §1

Tov-21-G = test system: Tov-21-G
Method in brief: as §1

Tov112D = test system: Tov112D
Method in brief: as §1
% is set by controls: 0 for no effect and ±100 for the full control effect.

CNC(=O)COC(=O)N1CCC(CCc2ccc(Cl)cc2)CC1
inactive: Potency (OV90) | Potency (PA-1) | Potency (SKOV3) | Potency (Tov-21-G) | Potency (Tov112D)

CN(C)CC#CCCC(=O)C(O)(c1ccccc1)C1CCC1 (stereo not given)
inactive: Potency (OV90) | Potency (PA-1) | Potency (SKOV3) | Potency (Tov-21-G) | Potency (Tov112D)

COc1cc(C(C)C)c(Oc2cnc(N)nc2N)cc1I
inactive: Potency (OV90) | Potency (PA-1) | Potency (SKOV3) | Potency (Tov-21-G) | Potency (Tov112D)

O=C(Nc1ccccc1C(=O)Nc1ccc(CCO)cc1)c1ccc([N+](=O)[O-])cc1
inactive: Potency (OV90) | Potency (PA-1) | Potency (SKOV3) | Potency (Tov-21-G) | Potency (Tov112D)

CC1CCCC(O)CCC/C=C/c2cc(OS(=O)(=O)O)cc(O)c2C(=O)O1 (stereo not given)
inactive: Potency (OV90) | Potency (PA-1) | Potency (SKOV3) | Potency (Tov-21-G) | Potency (Tov112D)

COc1c2c(nc3occc13)C(CC=C(C)C)(OC)C(O)CC2 (stereo not given)
inactive: Potency (OV90) | Potency (PA-1) | Potency (SKOV3) | Potency (Tov-21-G) | Potency (Tov112D)

O=[N+]([O-])c1ccc(Oc2ccc3c(c2)CCC(c2ccccc2)O3)nc1 (stereo not given)
inactive: Potency (OV90) | Potency (PA-1) | Potency (SKOV3) | Potency (Tov-21-G) | Potency (Tov112D)

CN(C)CCOc1cc(NS(=O)(=O)c2c(Cl)cc(C(F)(F)F)cc2Cl)ccc1Cl
inactive: Potency (OV90) | Potency (PA-1) | Potency (SKOV3) | Potency (Tov-21-G) | Potency (Tov112D)

Cc1cc2c(c(=O)o1)C=C1CC[C@H]([C@H](C)Cn3cnc(=N)c4[nH]cnc43)C[C@@H]1O2
inactive: Potency (OV90) | Potency (PA-1) | Potency (SKOV3) | Potency (Tov-21-G) | Potency (Tov112D)

CCN(CCNC(=O)Nc1ccccc1Br)c1cccc(C)c1
inactive: Potency (OV90) | Potency (PA-1) | Potency (SKOV3) | Potency (Tov-21-G) | Potency (Tov112D)

O=C(Nc1cnc(Cl)nc1)c1ccc(F)c(F)c1
inactive: Potency (OV90) | Potency (PA-1) | Potency (SKOV3) | Potency (Tov-21-G) | Potency (Tov112D)

Cn1ccc(NC(=O)c2cc(Oc3ccc(C(=O)N4CCC4)c(F)c3)c3c(c2)OC(C)(C)C3)n1
inactive: Potency (OV90) | Potency (PA-1) | Potency (SKOV3) | Potency (Tov-21-G) | Potency (Tov112D)

Cc1cc2sc(NC(=O)Cc3ccccc3)nc2cc1Cl
inactive: Potency (OV90) | Potency (PA-1) | Potency (SKOV3) | Potency (Tov-21-G) | Potency (Tov112D)

N[C@@H]1c2cccnc2[C@H](OC(=O)N2CCC(n3c(=O)[nH]c4ncccc43)CC2)CC[C@H]1c1cccc(F)c1F
inactive: Potency (OV90) | Potency (PA-1) | Potency (SKOV3) | Potency (Tov-21-G) | Potency (Tov112D)

CC(CCC1(O)OC2CC3C4CC=C5C[C@@H](O[C@@H]6O[C@H](CO)[C@@H](O[C@@H]7O[C@@H](C)[C@H](O)[C@@H](O)[C@H]7O)[C@H](O)[C@H]6O[C@@H]6O[C@@H](C)[C@H](O)[C@@H](O)[C@H]6O)CC[C@]5(C)C4CC[C@]3(C)[C@@]2(O)[C@@H]1C)CO[C@@H]1O[C@H](CO)[C@@H](O)[C@H](O)[C@H]1O (stereo not given in full)
inactive: activity change, negative = cytotoxicity (OV90) 3.45% [at 11.6 µM] | activity change, negative = cytotoxicity (PA-1) 19.4% [at 11.6 µM] | activity change, negative = cytotoxicity (SKOV3) 2.43% [at 11.6 µM] | activity change, negative = cytotoxicity (Tov-21-G) 0.779% [at 11.6 µM] | activity change, negative = cytotoxicity (Tov112D) -0.117% [at 11.6 µM]

CN1CCN(c2ccc(-c3cccc(CN4CCOCC4)c3)cc2NC(=O)c2c[nH]c(=O)cc2C(F)(F)F)CC1
inactive: Potency (OV90) | Potency (PA-1) | Potency (SKOV3) | Potency (Tov-21-G) | Potency (Tov112D)

C=C1C(=O)OC2CC3(C)C(O)C(=O)C=C(C)C3CC12 (stereo not given)
inactive: Potency (OV90) | Potency (PA-1) | Potency (SKOV3) | Potency (Tov-21-G) | Potency (Tov112D)

O=C(N[C@H]1CCN(C(=O)c2cc(C(F)(F)F)cc(C(F)(F)F)c2)[C@H](Cc2ccc(Cl)cc2)C1)c1ccnc2ccccc12
inactive: Potency (OV90) | Potency (PA-1) | Potency (SKOV3) | Potency (Tov-21-G) | Potency (Tov112D)

COc1ccc(CCN(C)CCCOc2nsc(-c3ccccc3)n2)cc1OC
inactive: Potency (OV90) | Potency (PA-1) | Potency (SKOV3) | Potency (Tov-21-G) | Potency (Tov112D)

CC(=O)OC1CC(C)C2(CCC3(CC(=O)OC3O)O2)C2(C)CCCC(C)(C)C12 (stereo not given)
inactive: Potency (OV90) | Potency (PA-1) | Potency (SKOV3) | Potency (Tov-21-G) | Potency (Tov112D)

CN[C@@H]1[C@H](O[C@H]2[C@H](O[C@@H]3[C@@H](O)[C@H](O)[C@@H](N=C(N)N)[C@H](O)[C@H]3N=C(N)N)O[C@@H](C)[C@]2(O)CO)O[C@@H](CO)[C@H](O)[C@H]1O
inactive: Potency (OV90) | Potency (PA-1) | Potency (SKOV3) | Potency (Tov-21-G) | Potency (Tov112D)

O=C(NC[C@H]1CN(c2ccc(N3CCOCC3=O)cc2)C(=O)O1)c1ccc(Cl)s1
inactive: Potency (OV90) | Potency (PA-1) | Potency (SKOV3) | Potency (Tov-21-G) | Potency (Tov112D)

COc1cc(C(N)=O)nc(-c2ccccn2)c1O
inactive: Potency (OV90) | Potency (PA-1) | Potency (SKOV3) | Potency (Tov-21-G) | Potency (Tov112D)

CC1=CC2/C=C(\C)CCC(O)C/C=C/C(=O)OC23C(=O)NC(CC(C)C)C3C1C (stereo not given)
inactive: Potency (OV90) | Potency (PA-1) | Potency (SKOV3) | Potency (Tov-21-G) | Potency (Tov112D)

COc1c2c(c(C)c3c1C(=O)OC3)O[C@@]1(C)C[C@@H](OC(C)=O)[C@]34O[C@](OC)(CC[C@]3(C)[C@H]1C2)OC4(C)C
inactive: Potency (OV90) | Potency (PA-1) | Potency (SKOV3) | Potency (Tov-21-G) | Potency (Tov112D)

COC(=O)C[C@H]1C(C)(C)[C@H](OC(=O)c2ccccc2)C2CC3=C4CC(=O)O[C@@H](c5ccoc5)[C@]4(C)CCC3[C@@]1(C)C2=O (stereo not given in full)
inactive: Potency (OV90) | Potency (PA-1) | Potency (SKOV3) | Potency (Tov-21-G) | Potency (Tov112D)

Cc1c(Cl)cccc1S(=O)(=O)Nc1nc(NCCc2ccccc2)nc2c1CN(Cc1ccccc1)CC2
inactive: Potency (OV90) | Potency (PA-1) | Potency (SKOV3) | Potency (Tov-21-G) | Potency (Tov112D)
